Measured values from the supplement of paper PMC5499739.
Whole data set: some 16,000 sequences, median “Z-score” near -0.37, cut for the highest 2% near 3.1. This is one part of a sample in which the highest values are shown more often than they occur.

What follows are sequences tested on RBM10 RRM1-ZnF-RRM2 (GST-tagged construct) (assay: RNAcompete 7-mer binding Z-score; higher = stronger binding preference).
Procedure: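 RNAcompete: 20 pmol GST-tagged RBM10 RNA-binding constructs were incubated with a designed RNA pool of about 241,000 sequences up to 41 nt (1.5 nmol) on glutathione beads for 30 min at 4 °C and washed. Bound RNAs were identified by microarray hybridisation. Each RNA 7-mer is scored by a one-sided Z-score of its enrichment, computed over probes that contain the 7-mer within longer pool sequences.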

Sequence | RNAcompete 7-mer binding Z-score
CUCCUAU | -0.956
GGAGGAA | 3.08
UUGGGAG | 2.51
AGGGUCU | 0.559
AGAGGUG | 2.05
CCGCUAG | -0.588
GUCUCUC | -0.719
AUAGACA | 0.0532
CCUUUCC | -0.887
CGGAGGG | 2.92
UGGGGUU | 2.78
GGGGGAG | 2.6
GGGUAAA | 3.9
UUUGCCG | -0.766
GGGUACA | 3.39
AAGAUUU | -0.588
GGUGCCC | 0.0495
GAACAGG | 3.18
GCGGUGU | 0.96
GCUAAUA | -0.282
GGGGGGG | 2.58
UAGGGAC | 2.24
GCGUAGG | 2.21

Sequence | RNAcompete 7-mer binding Z-score
UUAGGCC | -0.471
GGGCGAG | 3.88
CGAAGGU | 1.34
AAGAUAA | -0.0233
AAGGGCA | 3.44
AGGAGGC | 1.72
CGAAAGG | 1.98
AGAGUGG | 2.77
AGAGGGA | 2.16
AGCGGGU | 3.01
UCCAGCC | -0.799
GUGGAAU | 2.34
AUCUGAA | -0.643
CAGGAGA | 2.02
AAAGGAC | 2.6
GAGGAAA | 2.2
AAUAGGG | 3.5
UGGAGUG | 2.72
UUGACGG | 0.399
CAGUGGG | 2.93
GAACCUG | -0.683
AUGUGGG | 3.6
UGGGUUG | 2.56

Sequence | RNAcompete 7-mer binding Z-score
UUGGGGA | 2.27
UGCCACU | -0.741
UGAGGAG | 1.94
AAAAGGA | 3.25
UAGGGUC | 2.16
GAGGGCG | 2.81
AAGUGGU | 1.6
AGGUUGU | 0.691
UUGGGUA | 1.95
GUUAGGC | 1.25
GGGGUCA | 3
GUGCUAG | 0.268
UGAAGGU | 2.14
GGCUCAA | -0.122
UGGUACA | 0.949
UAGGCGG | 1.79
GGAGGGU | 3.8
GGAAGGU | 3.94
UCGGCCG | -0.795
UGUGGGA | 2.96
GAACAGA | 0.745
UAAGCCA | -0.712
GAGGGCU | 1.27

Sequence | RNAcompete 7-mer binding Z-score
CUUGGUC | -0.821
GGAGUGG | 4.61
AGAAGGC | 1.17
CGUUUGC | -0.766
GUGGGGC | 3.47
AGUCCUC | -0.708
CUAGGGG | 1.97
UGAAGGA | 2.95
GUGGUGC | 1.68
AACCGUG | -0.00148
UGGGAUU | 1.63
UGGGUGU | 2.62
CAAUAGG | 1.3
UGGGAGU | 1.95
CAACUAC | -0.628
UCCAUUU | -0.872
GGAGCGA | 2.9
CUGGCGG | 0.541
CAGGUGA | 1.54
AUGGUGA | 2.09
UGGGGGU | 3.25
AUAGGGC | 2.14
GUGUAAG | 1.28

Sequence | RNAcompete 7-mer binding Z-score
AGGGAGU | 3.13
GCGCUGU | -0.191
AUGGGGC | 2.6
CGGGUGU | 1.83
GGGCAGA | 2.25
CUAACGA | -0.566
GAUGGUA | 2.46
GAGGGCA | 1.99
GAGGAUA | 2
GGUGUGU | 1.42
GUGGAGU | 2.86
CAGAAGG | 2.37
AAGAAGU | 0.818
CGGUGAA | 0.723
CGUGGUG | 1.44
CGUCACU | -0.515
UGAAUGG | 2.22
UGGGGCG | 2.66
UGGAGGA | 2.95
AAGGGAC | 3.43
GGGAGUA | 2.34
AACAGGC | 1.62
UCUAAUG | -0.577

Sequence | RNAcompete 7-mer binding Z-score
GAGGGUG | 3.5
AAGGAGG | 4.62
AUGGUGG | 3.33
ACGAGGU | 1.36
GAGUCCU | -0.453
AGUCGAC | 0.00944
GGGUAGA | 3.84
GAUUGCC | -0.672
AUGGGCU | 1.51
UGGUGGG | 4.04
AAUAGGA | 1.57
ACGGGGU | 3.8
CCGGCAC | -0.388
GAAGGAG | 4.52
UAGUCCA | -0.683
CCUACAG | -0.752
GAGGGAU | 3.31
CGCCGAA | -0.646
UGGGUGG | 4
CGGAGCG | 1.45
AGGUAUG | 1.95
CAAGGAG | 2.31
UUAGGGA | 2.36

Sequence | RNAcompete 7-mer binding Z-score
AGGAAGA | 1.64
CCGGGUA | 0.814
GAUAUUG | 0.283
UUAGCUC | -0.781
GAUAGGA | 3.17
GUCGUCU | -0.417
GAUAAGU | 0.0969
GAGGGAC | 2.02
UCAGGGA | 2.05
GAAGGCU | 0.581
AAUUGGG | 2.6
ACGGGGC | 2.37
UGGUGAU | 0.727
GAGCGAC | 0.177
UGGGAAA | 2.49
AGGGGAC | 1.97
AAAGGAA | 3.51
AUAGGCG | 1.16
GAGUGGU | 2.52
CAUAACU | -0.592
AGGGAGG | 3.18
AUGGAAG | 3.16
GUGGGAU | 3.57

Sequence | RNAcompete 7-mer binding Z-score
CUUUACG | -0.81
UAAGGUG | 2.07
CCGUAUC | -0.876
GAUCGGA | 0.785
CAUGGGA | 2.16
AGGUGAU | 1.62
UAGAUGG | 2.16
UGGGGAU | 3.05
AUGGGAA | 4.29
UUAGGGG | 2.07
CGGGAAU | 1.31
ACAAGGG | 3.52
CCCAAUA | -0.759
GCAGCGG | 2.14
GUGUGGG | 3.75
AGGGUAU | 3.41
GGGAUAG | 3.83
CAGGUAG | 2.68
GAGCGAG | 3.3
UUUCACU | -0.704
ACUAACG | -0.409
GCUCGUU | -0.577
UCUGAUC | -0.876
